# Where a structure was tested more than once in an assay, its records may differ in their call. Activity calls are given as the source filed them. Rule for the calls: active = hit-call score of the fitted dose curve at least 0.9, where 1 is the maximum; inactive = score below 0.9.
# Read-out: Monokine induced gamma interferon (MIG), CXCL9 (gene 4283)
# Experiment: BSK_BE3C_MIG: BioMAP Diversity Plus: BE3C Assay for Monokine induced gamma interferon (MIG) Biomarker Activity (AID 2283035)
# Details: primary human bronchial epithelial cells; actives raise or lower the signal
# Method: BSK_BE3C is a cell-based, multiplexed-readout assay that uses bronchial epithelial cell, a human lung primary cell, with measurements taken at 24 hours after chemical dosing in a 96-well plate.BSK_BE3C_MIG is an assay component measured in the BSK_BE3C assay. It measures MIG antibody related to regulation of gene expression using ELISA technology.Data from the assay component BSK_BE3C_MIG was analyzed into 1 assay endpoint. This assay endpoint, BSK_BE3C_MIG, was analyzed with bidirectional fitting relative to DMSO as the negative control and baseline of activity. Using a type of binding reporter, gain or loss-of-signal activity can be used to understand changes in the signaling as they relate to the gene CXCL9. Furthermore, this assay endpoint can be referred to as a primary readout, because this assay has produced multiple assay endpoints where this one serves a signaling function. To generalize the intended target to other relatable targets, this assay endpoint is annotated to the cytokine intended target family, where the subfamily is chemotactic factor.
# The levels of cell surface (or secreted, indicated by the prefix "s") biomarker endpoints were measured by ELISA. Overt cytotoxicity to cells in confluent adherent cultures (all systems other than the BT system) was assessed by measuring total protein levels using sulforhodamine B (SRB) staining in parallel cultures at the time of biomarker measurements, indicated as SRB endpoints. For proliferation assays for adherent cell types, individual cell types are cultured at sub-confluence and relative cell numbers quantified by SRB staining at time points optimized for each system (48 h: 3C and CASM3C systems; 72 h: BT and HDF3CGF systems; 96 h: SAg system). SRB was performed by staining cells with 0.1% SRB after fixation with 10% TCA and reading wells at 560 nm.Viability and proliferation of PBMC (T cells) was quantified by Alamar Blue reduction for the SAg and BT systems. For PBMC viability (referred to as PBMC Cytotoxicity within the assay endpoint names), cells were plated (75,000/well in a 96-well plate) and then chemical samples added for 1 h before addition of activators, SEB and TSST-1 (20 ng/mL final concentration each). Cells were incubated for 90 h. Then, Alamar Blue (20 uL/well) (Invitrogen, Cat DAL1100) was added for 6 h, and the plates were read with a fluorescence microplate reader at 546/580 nm (excitation/emission). For PBMC proliferation, cells were plated and activated as above but incubated for only 16 h prior to addition of Alamar Blue. Plates were read after 6 h.
Structure (SMILES),outcome,AC50
CC(C)Cc1ccc(C(C)C(=O)O)cc1 (stereo not given),inactive,–
O=C1OC2(c3ccc(O)cc3Oc3cc(O)ccc32)c2ccccc21,inactive,–
O=S1(=O)CC(Cl)(Cl)C(Cl)(Cl)C1,–,2.04 µM (active)
CCCCCCCC1CCCC1=O (stereo not given),inactive,–
COc1ccccc1NC(=O)CC(C)=O,inactive,–
CCOC(=O)C=Cc1ccccc1,inactive,–
C=CC(=O)OCC(CO)(COC(=O)C=C)COC(=O)C=C,–,2.03 µM (active)
CC=CC(=O)C1=C(C)C=CCC1(C)C,inactive,–
OCC(F)(OC(F)(F)C(F)(OC(F)(F)C(F)(F)C(F)(F)F)C(F)(F)F)C(F)(F)F (stereo not given),inactive,–
Nc1ccc(N)c([N+](=O)[O-])c1,inactive,–
CC(C)(C)c1cccc(O)c1,inactive,–
CC(C)(CO)CO,inactive,8.35 µM (active)
CC(=O)OC(C)(C)C1CC=C(C)CC1 (stereo not given),inactive,–
CC1(C)[C@H](C=C(Cl)Cl)[C@H]1C(=O)OCc1cccc(Oc2ccccc2)c1,inactive,–
CCC(=O)OCC=Cc1ccccc1,inactive,–
CCCO[Si](OCCC)(OCCC)OCCC,inactive,–
O=C(O)C(F)(F)OC(F)(F)C(F)(F)OC(F)(F)C(F)(F)C(F)(F)C(F)(F)F,inactive,–
c1ccc(Sc2ccccc2)cc1,inactive,–
CCOC(=O)CCCCCCCCC(=O)OCC,inactive,–
C[C@]12CC[C@@H]3c4ccc(O)cc4CC[C@H]3[C@@H]1CC[C@@H]2O,inactive,–

Structure (SMILES),outcome,AC50
CCn1cc(C(=O)O)c(=O)c2ccc(C)nc21,inactive,–
OCCN1CCOCC1,inactive,–
CC(=O)CCC=C(C)CCC=C(C)C,inactive,–
COC(=O)c1ccc(C(=O)OC)cc1,inactive,–
C=C(C)C(=O)OCCC(F)(F)C(F)(F)C(F)(F)C(F)(F)C(F)(F)C(F)(F)C(F)(F)C(F)(F)F,inactive,–
O=S(=O)(O)C(F)(F)C(F)(F)OC(F)(F)C(F)(F)F,inactive,–
C=C(F)C(=O)OC(C(F)(F)F)C(F)(F)F,inactive,–
NC(=O)c1c(Cl)cccc1Cl,inactive,–
c1ccc(OCCOc2ccccc2)cc1,inactive,–
C=C(C)C(N)=O,inactive,–
C#C[C@]1(O)CC[C@H]2[C@@H]3CCc4cc(O)ccc4[C@H]3CC[C@@]21C,inactive,–
CC1=CC(C)C(C=O)C(C)C1 (stereo not given) (tested in a mixture with another compound),inactive,–
CC(=O)c1ccc(C)cc1,inactive,–
CC(=O)OCC=C(C)CCC=C(C)CCC=C(C)C,inactive,–
CCCCCCCCCCCCS,inactive,–
O=C(c1ccc(OCCN2CCCCC2)cc1)c1c(-c2ccc(O)cc2)sc2cc(O)ccc12,–,37.2 µM (active)
CCCCOCCOCCO,inactive,–
CCCCN(CCO)CCO,inactive,–
O=C(O)C(F)(F)C(F)(F)C(F)(F)C(F)(F)C(F)(F)C(F)(F)C(F)(F)C(F)F,inactive,–

# From PubChem BioAssay (EPA / NIEHS)
